Assay outcomes (PubChem)
Most compounds without a hit are left out; they make up all but 2.6% or so of the library.
APOBEC3G inh: inhibitors of human APOBEC3G DNA deaminase. recombinant A3G, ssDNA deamination FAM/TAMRA fluorescence. inhibition, % at 20 µM. 330,000 tested, 0.28% active;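 active means inhibition of at least 40% at 20 µM, with no more than 30% in the related APOBEC3A deaminase screen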;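 further: plate controls were DMSO wells with A3G for no effect and wells lacking A3G enzyme for full effect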
eIF4H inh: inhibitors of RNA binding by human eIF4H; inhibition, % at 35 µM; eIF4H fluorescence polarization binding assay; AID 2012; 290,000 tested, 0.94% active;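 further: calls also rest on retests at 20 µM and on dose response follow-up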
PABP FP inh: PABP-poly(A) binding inhibition; P11940; PABP-poly(A) RNA binding, fluorescence polarization; calls only at 35 µM; 290,000 tested, 1% active; AID 2014;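 further: calls also rest on retests at 20 µM and on dose response follow-up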
A3A deaminase: blocks human APOBEC3A ssDNA deamination. P31941. recombinant A3A, FAM/TAMRA ssDNA deamination fluorescence. inhibition, % at 20 µM. 330,000 tested, 0.41% active. AID 493011;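 active means at least 40% inhibition at 20 µM here, with at most 30% in a related deaminase screen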;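 further: plate controls were A3A with DMSO for no effect and wells lacking A3A enzyme for full effect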
PABP1 MLLE inh: blocks PAM2 peptide binding to the PABP1 MLLE domain; P11940; GST-MLLE / FITC-PAM2 fluorescence polarization; inhibition, % at 20 µM; 360,000 tested, 0.36% active; in the data active means inhibition above about 35%, passing the limit was not always enough;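 further: plate controls were DMSO wells with GST-MLLE for no effect and wells lacking GST-MLLE protein for full effect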
PHOSPHO1 inh: inhibitors of human PHOSPHO1 phosphatase | Q8TCT1 | recombinant PHOSPHO1, absorbance phosphatase assay | inhibition, % at 13.3 µM | 290,000 tested, 1.1% active; in the data active means inhibition above about 60%
Target sequence (Q8TCT1 whole entry, looked up): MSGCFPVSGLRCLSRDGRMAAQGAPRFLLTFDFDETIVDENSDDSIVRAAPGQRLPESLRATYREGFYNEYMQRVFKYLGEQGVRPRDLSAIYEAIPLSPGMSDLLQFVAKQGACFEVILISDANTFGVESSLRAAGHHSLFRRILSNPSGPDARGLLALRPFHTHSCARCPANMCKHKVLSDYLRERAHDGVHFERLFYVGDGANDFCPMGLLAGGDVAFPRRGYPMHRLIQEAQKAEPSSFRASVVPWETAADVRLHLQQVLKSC
The depositor's hits bear a star; i = inactive; u = inconclusive; x = not tested or not shown; + = active, no number. Unless noted, how the calls were made is not given here.

SMILES | APOBEC3G inh | eIF4H inh | PABP FP inh | A3A deaminase | PABP1 MLLE inh | PHOSPHO1 inh
O=C(N/N=C/c1sc(=O)[nH]c1-[n+]1ccccc1)c1ccccc1[O-] | -8.0 | 39.7 | i | -2.6 | 61.2* | 24.4
CC(C)Oc1ccc(CNC(=S)N/N=C/c2ccc([N+](=O)[O-])cc2)cc1 | -5.0 | -6.6 | i | -3.1 | 23.5 | 73.6*
N#CC1=C(N)SC(N)=C(C#N)C1CCC1CCCCC1 | -5.0 | 121.5 | + | -2.4 | x | 37.3
COc1ccc(NS(=O)(=O)c2cccc(C(=O)NNC(=O)c3ccccc3O)c2)cc1 | 30.6 | x | x | 10.0 | 7.5 | x
O=C(CNC(=O)c1ccccc1F)N/N=C/c1cc(Br)ccc1OC(=O)/C=C/c1ccco1 | -4.1 | 83.7* | i | 2.4 | -21.3 | 7.9
CCC(C(=O)O)P(=O)(c1ccc(Cl)cc1)c1ccc(Cl)cc1 (centres undefined) | 0.1 | 7.0 | i | -0.1 | 13.2 | 1.7
COC(=O)C(C)Sc1nnc(Cc2cc(=O)[nH]c(=O)[nH]2)n1-c1ccc(Cl)cc1 (centres undefined) | -6.2 | 79.4 | i | -3.1 | 24.4 | 39.2
CC(=O)Oc1ccc(N2C(=O)C3C4C=CC(CO)(O4)C3C2=O)cc1 (centres undefined) | 24.3 | 9.2 | i | 6.5 | 19.9 | 24.6
CC(C)C1Cc2c(C#N)c(N)sc(=S)c2CO1 (centres undefined) | 12.3 | u | u | 1.3 | 30.0 | 88.6*
Cc1ccc2c([N+](=O)[O-])c(C)ccc2n1 | -6.1 | -5.6 | i | -1.2 | 2.4 | 65.2*
CCOC(=O)C1=C(C(C)=O)C(c2cccnc2)C(C#N)=C(N)O1 (centres undefined) | -4.4 | 55.2* | + | -3.4 | 19.8 | 44.8
S=c1[nH]nc(-c2ccncc2)n1CC1CCCO1 (centres undefined) | -1.0 | -1.6 | i | 4.6 | -15.8 | 29.8
O=C(Nc1ccc(Br)cc1Br)Nc1cccc2[nH]c([C@@H]3O[C@H](CO)[C@@H](O)[C@H](O)[C@H]3O)nc12 | x | x | x | x | -1.8 | x
CC1(C)Cc2c(C#N)c(N)sc(=S)c2CO1 | 30.2 | u | u | -2.9 | 33.1 | 79.5*
COC(=O)C1=C(C(=O)OC)SC(=C2C(=S)C(C)(C)N(C(=O)C3CC3)c3ccccc32)S1 | 4.6 | -14.5 | i | 5.1 | 39.5* | 78.7*
CC12CCC(=O)C=C1CCC1C2CCC2(C)C1CC[C@]2(O)C(=O)CO (some centres undefined) | -4.7 | -8.0 | i | 0.2 | 7.4 | 67.6*
CC1CCCN(C(=O)C2CCN(c3nc(-c4ccccc4)nc4c3CCC4)CC2)C1 (centres undefined) | -7.1 | -2.5 | i | 0.0 | -2.3 | 65.8*
O=C1C(Cl)=C(N2CCN(Cc3ccccc3)CC2)C(=O)N1Cc1ccccc1 | -6.2 | 18.0 | i | -2.8 | 64.8* | 16.2
CC1Cc2ccccc2N1C(=O)CN1C(=O)NC(C)(c2ccc3c(c2)OCCO3)C1=O (centres undefined) | -3.3 | 0.5* | + | 1.2 | -41.8 | 6.4
Cc1cccc(-n2c(-c3ccc(Br)o3)n[nH]c2=S)c1 | 31.1 | x | x | -3.0 | 2.7 | x
Cn1ccsc1=NC(=O)c1ccc([N+](=O)[O-])o1 | 14.0 | 80.3* | + | 29.9 | -3.8 | 14.7
CC(=O)[C@H]1CC[C@H]2[C@@H]3CCC4=CC(=O)CC[C@]4(C)[C@H]3[C@H](O)C[C@]12C | -6.2 | -10.1 | i | 1.0 | -4.3 | -13.6
Cc1cc(C)c2cc3c(ccn3C3OC[C@H](O)[C@H](O)[C@H]3O)cc2n1 (some centres undefined) | -4.0 | 32.9* | + | -3.5 | 49.1* | -13.6
CCOC(=O)c1c(C)nc(C)c(C(=O)OCC)c1-c1cccc(N)c1 | 14.2 | 2.0 | i | 4.6 | -2.6 | 60.0*
N#CC1=C(SCC(=O)Nc2ccc(C(=O)O)cc2)NC(=O)CC1c1ccco1 (centres undefined) | -1.9 | 25.8 | i | 21.0 | 15.1 | 2.8
SMILES | APOBEC3G inh | eIF4H inh | PABP FP inh | A3A deaminase | PABP1 MLLE inh | PHOSPHO1 inh
Cc1cc2cc(CNC(=O)Cc3ccc([N+](=O)[O-])cc3)ccc2n1C | -5.2 | 47.3 | i | -1.5 | 40.3* | 26.7
COc1ccccc1C1CC(c2cccs2)=Nc2ccccc2S1 (centres undefined) | -1.2 | 3.0 | i | -2.5 | 45.6* | 94.5*
Cc1ccccc1NC(=O)COC(=O)[C@@H]1CCCN1C(=O)c1cccs1 | 19.0 | x | x | 7.0 | 10.2 | x
COc1ccc(CCNC(=O)COC(=O)COc2ccc(C#N)cc2)cc1 | -0.9 | -5.3 | i | 8.0 | -2.6 | -7.7
Cc1cccc(CCNC(=O)Cn2ncc3c([nH]c4ccccc43)c2=O)c1 | -7.4 | -11.2 | i | -5.7 | -7.9 | 27.6
Cc1ccc(C(=O)NNC(=S)NC(=O)c2ccccc2)cc1 | -3.2 | x | x | -0.1 | -6.0 | x
CCN(CC)CCCN1C(=O)CSC1c1ccc2c(c1)OCO2 (centres undefined) | -6.0 | -2.0 | i | -2.3 | 10.2 | 0.0
OCC[C@H]1C[C@H](O)[C@@H](O)[C@]2(OCc3ccccc32)O1 | -18.3 | x | x | -1.4 | -5.0 | x
Cc1ccc(-c2ccc(C3C(C#N)=C(N)Oc4n[nH]c(C)c43)o2)cc1 (centres undefined) | -0.4 | 53.7* | + | 0.3 | -16.4 | 42.0
CCCSc1nnc(CSc2ncccn2)n1C | -7.5 | 1.4 | i | 0.2 | -27.6 | 7.6
Cc1cc(-n2c(=O)c(C#N)cc3c(=O)n4ccccc4nc32)no1 | 4.7 | 103.6* | + | 5.0 | 11.6 | -3.5
Cc1c(NC(=O)Nc2cccc(Cl)c2)c(=O)n(-c2ccccc2)n1C | -2.0 | -0.3 | i | 3.4 | -7.8 | -30.9
COC(=O)C1=C(NC(=O)c2ccc(C)c(C)c2)CCS1 | -6.3 | 1.2 | i | -5.5 | 39.2* | -22.5
C#CCN1C(=O)S/C(=C/C=C/c2ccc(N(C)C)cc2)C1=O | x | u | i | x | -46.5 | -13.3
CCOC(=O)C(=O)N1CCN(c2cc3c(cc2[N+](=O)[O-])n(C)c(=O)n3C)CC1 | -4.7 | 0.3 | i | 0.7 | 6.7 | 37.0
c1ccc(NC2=NCCCCS2)cc1 | -5.0 | 107.6* | i | -0.4 | -6.5 | 15.0
NC(=S)N=Nc1c(O)[nH]c2c(Br)cc(Br)cc12 | -8.8 | 38.3 | i | -2.8 | 9.1 | -1.7
Cc1nn(-c2ccccc2)c(=S)c2ccccc12 | -3.9 | -5.3 | i | 0.6 | 6.8 | -3.9
Cc1c(N=Nc2c(-c3ccc([N+](=O)[O-])cc3)[nH]n(C(N)=S)c2=O)cccc1[N+](=O)[O-] | x | u | + | x | 41.3* | -25.5
CCC(c1nnnn1Cc1ccc(F)cc1)N(CCCO)Cc1cc2cc3c(cc2[nH]c1=O)OCO3 (centres undefined) | -1.3 | 9.7 | i | -0.7 | 45.3* | 16.7
CC(C)OCCCNC(=O)c1sc(=S)n(C)c1N | -2.7 | -10.0 | i | -3.2 | 41.4* | 33.0
